Measured values taken from the supplement of paper PMC6555819.

Columns and labels:
Experiment in all cases: PBM binding z-score (relative to random genomic background probes); higher = stronger binding; sequences stand for … in GC…GCGATTGACAGCGTAGAATGAAGG
[1] = test system: FXR:RXRa (NR concentration 270 nM, RXRa partner concentration 90 nM)
Method in brief: (§1)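 Antibodies against each partner of ligand-free nuclear receptor dimers (one per run) detected binding on custom Agilent 4×180K protein-binding microarrays after 1 h incubation. The double-stranded probes had 34-nt variable regions carrying direct-repeat seeds, single-nucleotide variants, half-site ablations and random human genomic background sequences. Binding z-scores, from regression-normalized fluorescence, use the random background probes as reference.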

[2] = test system: LXRa:RXRa (NR concentration 270 nM, RXRa partner concentration 90 nM)
Method in brief: as §1

[3] = test system: LXRa homodimer (NR concentration 270 nM)
Method in brief: as §1

[4] = test system: LXRb:RXRa (NR concentration 270 nM, RXRa partner concentration 90 nM)
Method in brief: as §1

[5] = test system: LXRb homodimer (NR concentration 270 nM)
Method in brief: as §1

[6] = test system: PPARa:RXRa (NR concentration 270 nM, RXRa partner concentration 90 nM)
Method in brief: as §1

[7] = test system: PPARg:RXRa (NR concentration 180 nM, RXRa partner concentration 90 nM)
Method in brief: as §1

[8] = test system: PPARg:RXRa 270nM:90nM, anti-RXR (NR concentration 270 nM, RXRa partner concentration 90 nM)
Method in brief: as §1

[9] = test system: PPARg:RXRa 30nM:10nM, anti-RXR (NR concentration 30 nM, RXRa partner concentration 10 nM)
Method in brief: as §1

[10] = test system: PPARg:RXRa 90nM:30nM, anti-RXR (NR concentration 90 nM, RXRa partner concentration 30 nM)
Method in brief: as §1

[11] = test system: PPARg:RXRa DBDmut IVT, anti-RXR (DBD mutation: RXRa K156A/R161A, NR concentration 270 nM, RXRa partner concentration 90 nM)
Method in brief: as §1

[12] = test system: PPARg:RXRa IVT, anti-PPARg (NR concentration 270 nM, RXRa partner concentration 90 nM)
Method in brief: as §1

[13] = test system: PPARg DBDmut:RXRa IVT, anti-PPARg (DBD mutation: PPARg1 K132A/R137A, NR concentration 270 nM, RXRa partner concentration 90 nM)
Method in brief: as §1

[14] = test system: PPARg DBDmut IVT, anti-PPARg (DBD mutation: PPARg1 K132A/R137A, NR concentration 270 nM)
Method in brief: as §1

[15] = test system: PPARg homodimer (NR concentration 180 nM)
Method in brief: as §1

[16] = test system: PXR:RXRa (NR concentration 270 nM, RXRa partner concentration 90 nM)
Method in brief: as §1

[17] = test system: PXR homodimer (NR concentration 270 nM)
Method in brief: as §1

[18] = test system: RARa:RXR (NR concentration 270 nM, RXRa partner concentration 90 nM)
Method in brief: as §1

[19] = test system: RARa homodimer (NR concentration 270 nM)
Method in brief: as §1

[20] = test system: RARb:RXRa (NR concentration 270 nM, RXRa partner concentration 90 nM)
Method in brief: as §1

Sequence	PBM binding z-score [1]	PBM binding z-score [2]	PBM binding z-score [3]	PBM binding z-score [4]	PBM binding z-score [5]	PBM binding z-score [6]	PBM binding z-score [7]	PBM binding z-score [8]	PBM binding z-score [9]	PBM binding z-score [10]	PBM binding z-score [11]	PBM binding z-score [12]	PBM binding z-score [13]	PBM binding z-score [14]	PBM binding z-score [15]	PBM binding z-score [16]	PBM binding z-score [17]	PBM binding z-score [18]	PBM binding z-score [19]	PBM binding z-score [20]
GCTACTAGTTGAAAGGGCAACCGAATGATTCTCG	0.0739	0.67	-0.0669	0.754	-0.373	2.62	3.76	5.17	3.07	5.08	0.65	1.33	0.246	-0.547	0.922	0.637	-0.0671	1.32	-0.371	1.95
CCGACTGGGCCACGAAAGGTCATTGATTCAGTGA	3.33	4.99	3.8	4.13	-0.0773	4.31	3.41	4.06	1.52	3.16	4.66	4.28	-0.928	-1.23	2.39	5.17	0.941	4.89	0.265	3.79
TATACAGGGTCAAAGTCCAGAGTACGAATGTCGA	6.87	6.67	3.54	5.33	3.32	5.98	6.93	6.5	3.78	5.77	2.42	4.52	3.19	3.67	3.98	4.6	1.31	5.3	2	4.42
AATACAGGGTCACTAGGCCAGAATAGGTACGAAT	6.2	5.06	1.04	4.11	1.02	5.95	7.89	6.5	2.7	5.33	3.44	5.78	1.66	1.79	2.05	3.16	0.787	4.21	1.45	4.27
CTCGAAGGGTCGTGCTCAGGTGAGTATACCAAAC	2.01	1.45	-0.37	1.52	-0.487	2.89	0.441	1.12	-0.0599	0.72	-0.253	0.525	-0.515	0.0417	0.506	1.37	-0.509	2.56	-0.561	2.31
ACTAGTTGGTCAGCTGAGGTCACACAGAATTCGG	3.75	3.32	2.31	3.64	0.768	3.8	1.87	2.46	0.831	1.73	1.48	3.02	0.452	0.375	2.18	5.36	1.87	4.56	0.455	3.72
TAGCCTAGGTCAGATCGGGCAAGTATACGCTATA	1.87	1.1	-0.305	0.779	-0.322	1.74	0.654	0.623	-0.284	0.343	0.264	1.08	-0.209	-0.848	-0.0891	0.344	-0.431	1.06	-0.377	2.99
CCGACTGGGGCACAAAGGTTACCATACCATCCGG	0.682	0.574	0.127	1.44	-1.09	3.24	4.16	5.34	2.72	5.14	3.32	4.48	-0.0878	-1.02	0.929	1.58	0.126	2.57	0.061	2.31
GCGACTGGGGCATCAGCAGGTTACGATAACTTAA	-0.306	-0.214	-0.449	0.641	-0.638	1.38	1.05	0.876	-0.247	0.263	3.75	3.19	-0.586	-0.712	0.335	0.0357	-0.369	0.42	-0.452	0.866
ATATGTAGGTTAGCTAGGGTCATTCAGACTAGGC	4.45	5.22	1.89	3.59	0.624	4.36	4.65	4.41	2.3	3.61	6.58	6.18	2.95	1.89	3.4	5.64	2.1	4.85	1.52	2.71
GCTAGCAGGCCATTTGGGTCACTGAATGACGGGC	-0.0182	-0.185	-0.885	-0.0353	-0.763	1.33	0.576	0.447	-0.489	-0.116	1.8	2.35	-0.118	-0.738	-0.224	0.537	-0.19	0.876	-0.661	1.49
TTATCAAGGTGAGCTGAGGTCGTTGATCCAACTC	1.87	1.22	-0.0853	0.999	-0.746	1.87	0.583	1.19	0.537	0.566	1.53	2.79	0.246	-0.126	0.465	4.8	0.706	1.99	-0.272	1.85
TAGTCTAGGTCATGGGCCAGTATACCACGCGAAC	4.42	3.68	1.27	2.58	1.74	4.88	7.25	6.37	3.68	6	5.8	6.96	3.12	2.31	2.49	1.57	0.209	2.78	0.751	3.95
TCTTGCAGATCAAAGGTTAAGAAAGCCGAAGCCT	1.5	1.61	-0.333	1.79	-0.606	4.12	5.83	6.41	5.71	6.62	0.914	2.37	0.0487	-1.09	0.464	1.72	-0.464	2.7	-0.444	1.7
AGAATGAGGTTATTAAGATCAGGGATTTGCGGTC	1.64	1.59	0.335	1.29	0.376	2.39	1.5	1.92	0.623	1.21	3.56	2.51	1.03	0.211	0.911	1.23	0.655	1.64	0.863	1.37
